# Laboratory results published in PubChem BioAssay (NCI).
# About 83,000 compounds went through this panel and 20% of them were active in at least one assay; those are over-represented in the sample as a whole.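 96-well plates, one dose, 48 hours. Percent growth reported; active if below 10.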 Values without a mark were called inactive. Active and inactive are the calls of the source.
# How the values were obtained:
# Test in all cases: NCI-60 one-dose screen, 48 h (100 = growth as untreated, 0 = no growth, -100 = all killed)
# Conditions in all cases: 10 µM unless noted
# [1] = tested on: SR leukemia
# [2] = tested on: RPMI-8226 leukemia
# [3] = tested on: OVCAR-5 ovarian
# [4] = tested on: OVCAR-4 ovarian
# [5] = tested on: SK-OV-3 ovarian
# [6] = tested on: IGROV1 ovarian
# [7] = tested on: OVCAR-3 ovarian
# [8] = tested on: HS 578T breast
# [9] = tested on: NCI/ADR-RES ovarian
# [10] = tested on: T-47D breast
# [11] = tested on: BT-549 breast
# [12] = tested on: MDA-MB-435 melanoma
# [13] = tested on: SW-620 colon
# [14] = tested on: MCF7 breast
# [15] = tested on: HCT-116 colon
# [16] = tested on: HCC-2998 colon
# [17] = tested on: KM12 colon
# [18] = tested on: OVCAR-8 ovarian
SMILES,growth [1],growth [2],growth [3] [%],growth [4],growth [5] [%],growth [6],growth [7],growth [8] [%],growth [9] [%],growth [10],growth [11],growth [12],growth [13],growth [14],growth [15],growth [16],growth [17],growth [18] [%]
O=C(Nc1ccc(OS(=O)(=O)c2ccc(F)cc2)cc1)c1ccc(Cl)cc1,91.4%,94.2%,102,106%,105,95.7%,102%,104,93.1,78.1%,97.4%,117%,108%,92.9%,95.5%,106%,103%,
CCCCCCNC(=O)Oc1ccc(/C(=C(\C)c2ccc(Cl)cc2)c2ccc(OCCN3CCCCC3)cc2)cc1,-22.4% (active),17.7%,72,36.7%,56.3,54.8%,58.4%,65.2,63.5,29.1%,64.4%,52.6%,7.33% (active),7.75% (active),6.05% (active),62.9%,36.5%,
CNC(C)[C@H]1CCC2C3CCC4C[C@@H](N(C)C(=O)c5ccccc5)CC[C@]4(C)C3CC[C@@]21C (some centres undefined),34.5%,,81.6,-5.3% (active),67,22.8%,9.46% (active),38.7,42.4,0.208% (active),31%,-25.6% (active),-21.7% (active),5.05% (active),-1.52% (active),18.4%,15.4%,47.5
Cc1ccc(C(=O)N/N=C/c2cccc(Oc3ccccc3)c2)cn1,48.6%,89.5%,93.1,86.7%,80,24%,,50.8,19.8,66.3%,38.1%,-48% (active),29.3%,37.2%,32.8%,55.4%,22.8%,
COc1ccc2sc3c(NCCCNCCO)nc4ccccc4c3c(=O)c2c1,-46.9% (active),,84.2,4.38% (active),85.7,45.9%,0.904% (active),53,63.8,86.5%,81.7%,10.6%,-83.2% (active),25.7%,-79.3% (active),-84.3% (active),-15.6% (active),54.6
Cc1nc(NC(=O)COc2ccc(/C=C3\Cc4ccc(Cl)cc4C3=O)cc2)sc1C,93.2%,103%,105,113%,114,-69.8% (active),,139,96.3,109%,328%,96.8%,107%,88.6%,109%,,119%,
COc1ccn2c(C(C)=O)cc(C(=O)c3ccc4c(c3)Sc3ccccc3N4)c2c1,5.07% (active),11.1%,36.9,50.2%,18.8,34.9%,,41.9,12.7,57.4%,55.6%,-32.9% (active),23.4%,20.9%,1.38% (active),21.2%,7.27% (active),
Cc1ccc(C(=O)NN2C(=O)CSC2c2cccc([N+](=O)[O-])c2)cn1 (centres undefined),109%,82.7%,94.7,95%,114,73.3%,92.9%,124,95.2,96.1%,104%,97%,98.3%,112%,99.6%,84%,106%,
CCCCOc1ccc(/C=N/NC(N)=S)cc1,84.7%,49.1%,93.1,41.3%,92.1,52.3%,63.2%,89.8,85.5,23.8%,73.6%,85.5%,73.3%,61.7%,67.8%,79.7%,69.2%,
CCOC(=O)c1cn2ncnc(Oc3ccc(NC(=O)NCCN4CCN(C)CC4)c(Cl)c3)c2c1C,-13.9% (active),,97.1,72.3%,95.2,73.3%,76.2%,74.3,90.8,25.5%,77.8%,40.7%,69%,65.5%,45.3%,89.2%,91.4%,64.7
O=c1c2cc(F)ccc2sc2c(NCCO)nc3ccccc3c12,88.9%,,108,111%,109,104%,121%,110,103,93.1%,114%,110%,103%,39.4%,105%,116%,105%,97.1
CC1(C)C2CC1C1(/C=N/NC(N)=S)C(C2)C(C#N)(C#N)C1(C#N)C#N (centres undefined),4.63% (active),30.4%,126,94.3%,103,67.1%,63.1%,88.7,,64.1%,,88.6%,50%,59.2%,40.7%,94.1%,95.7%,
Nc1ccccc1-c1cc2c(c3c1[nH]c1ccccc13)CCCCC2,94.2%,99.3%,108,105%,115,,102%,95.2,,86.8%,108%,112%,96.2%,76%,76.3%,106%,88.9%,
C=C1C(=O)O[C@H]2[C@H]1CC/C(COC(=O)CSCC(=O)OC/C1=C/CC[C@@]3(C)O[C@H]3[C@H]3OC(=O)C(=C)[C@@H]3CC1)=C\CC[C@@]1(C)O[C@@H]21,0.996% (active),-2.24% (active),87.3,46.6%,97.5,7.28% (active),3.24% (active),59.7,86.2,12.3%,-1.44% (active),26.8%,-29% (active),23.4%,-46.6% (active),94.5%,69.4%,
Cc1ccc(C(=O)N/N=C/c2cccc([N+](=O)[O-])c2)cn1,108%,93%,108,111%,102,108%,,93.1,104,93.1%,122%,100%,103%,101%,105%,107%,107%,
COc1cc(/C=C2\C(=O)Nc3ccc(Br)cc32)cc(OC)c1OC,16.3%,52.2%,96.8,71.8%,88.3,43%,60.3%,63,,53.2%,58.3%,21.2%,36.1%,24.2%,37.3%,67.6%,47.8%,
C=C1C(=O)O[C@H]2[C@H]1CC/C(COC(=O)CCC(=O)NCCOCCOCC(=O)Nc1ccc(OC)c(C(N)=O)c1O)=C\CC[C@@]1(C)O[C@@H]21,46.8%,87%,109,110%,96.7,59.2%,85%,109,103,87.1%,,97.8%,64.2%,74.6%,69.5%,112%,102%,
Cc1nc2nc(SCC(=O)O)[nH]c2c(=O)[nH]1,115%,96.9%,104,131%,103,101%,115%,99,105,96.7%,,107%,98.5%,93.2%,104%,101%,105%,
